Myeloid diff MLP = compounds promoting myeloid differentiation; ER-HoxA9 myeloid progenitors, lysozyme-GFP differentiation, flow cytometry; calls only at 10 µM; 360,000 compounds, 1% hits; AID 624256;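 active means normalized GFP-positive differentiation at or above the plate's own cutoff, the solvent-only control mean plus 3 SD; inconclusive means no clear call, values can overlap the other calls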;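 further: cells exposed to compound for four days before flow analysis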
TLR9-MyD88 block = TLR9-MyD88 interaction inhibition; Q9NR96+Q99836; CHO BLA complementation TLR9-MyD88, CCF4 FRET ratio; inhibition, % at 4.98 µM; 340,000 compounds, 0.21% hits;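 active means inhibition above the mean over all tested compounds plus 3 SD, cut at about 21% in these data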;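 further: 0% = DMSO only wells and 100% = clavulanate BLA inhibitor control wells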
TLR4 MyD88 comp = TLR4-MyD88 interaction inhibition in cells; HeLa CL3-4 TLR4/MyD88 BLA complementation, FRET ratio; inhibition, % at 8.4 µM; 200,000 compounds, 0.18% hits; AID 861; in the data active means inhibition above about 25%;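 further: 0% = vehicle and 100% = reference inhibitor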
ABCB6 inh MLPCN = human ABCB6 transporter inhibition; 360,000 compounds, 0.19% hits; K562-ABCB6 porphyrin accumulation, flow cytometry, 1 h; active compounds read low; Q9NP58; AID 602162; fluorescence ratio to DMSO, % at 10 µM;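 active means fluorescence ratio to DMSO below 75%, the collection mean minus 3 SD; inconclusive means too few cells collected in the well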;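 further: signal is porphyrin accumulated inside mitochondria; 100% equals median channel fluorescence of DMSO control wells; lower ratio means ABCB6 inhibition with less porphyrin fluorescence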
Target sequence (Q9NP58 whole entry, looked up): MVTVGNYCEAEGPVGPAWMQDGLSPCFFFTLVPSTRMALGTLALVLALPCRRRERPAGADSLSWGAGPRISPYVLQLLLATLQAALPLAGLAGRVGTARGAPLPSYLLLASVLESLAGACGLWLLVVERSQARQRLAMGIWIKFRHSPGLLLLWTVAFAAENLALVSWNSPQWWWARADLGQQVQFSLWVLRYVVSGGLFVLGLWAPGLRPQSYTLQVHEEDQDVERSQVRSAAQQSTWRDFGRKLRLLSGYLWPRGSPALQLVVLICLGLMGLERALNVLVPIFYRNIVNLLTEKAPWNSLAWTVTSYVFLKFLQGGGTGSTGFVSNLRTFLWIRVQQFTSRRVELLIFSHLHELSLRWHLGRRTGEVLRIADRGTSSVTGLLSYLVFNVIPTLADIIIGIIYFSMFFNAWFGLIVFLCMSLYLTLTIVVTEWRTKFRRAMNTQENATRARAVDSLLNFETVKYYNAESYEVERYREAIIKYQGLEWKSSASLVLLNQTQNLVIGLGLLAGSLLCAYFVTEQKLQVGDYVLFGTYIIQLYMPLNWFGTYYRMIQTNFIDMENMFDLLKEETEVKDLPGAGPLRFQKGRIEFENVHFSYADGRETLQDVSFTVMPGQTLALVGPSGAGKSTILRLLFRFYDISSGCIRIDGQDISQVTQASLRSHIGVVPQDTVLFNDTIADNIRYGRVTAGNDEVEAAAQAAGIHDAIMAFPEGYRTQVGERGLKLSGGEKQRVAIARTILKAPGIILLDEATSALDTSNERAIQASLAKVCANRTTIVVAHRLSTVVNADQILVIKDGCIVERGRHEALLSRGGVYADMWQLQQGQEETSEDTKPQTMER
NOD2-RIPK2 inh = blocks binding of human NOD2 to RIPK2. O43353. CHO BLA complementation NOD2-RIPK2, CCF4 ratio. inhibition, % at 4.98 µM. 360,000 compounds, 0.38% hits; in the data active means inhibition above about 21%;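 further: 0% = vehicle only and 100% = reference blocker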
* = called active by the depositor; i = inactive; ? = inconclusive; / = not tested or not shown; + = active, no number; ! = not confirmed by another sample. Most compounds without a hit are left out; they make up all but 1.7% or so of the library.

SMILES	Myeloid diff MLP	TLR9-MyD88 block	TLR4 MyD88 comp	ABCB6 inh MLPCN	NOD2-RIPK2 inh
N#CCC(=O)Nc1ccc(C(=O)OCC(=O)C23CC4CC(CC(C4)C2)C3)cc1	+	-1	/	98	-10
CC(C)(C)c1ccc(OCC(=O)N2CCCCCC2)c(Br)c1	i	1	8	98	5
Cc1ccc(-c2noc(-c3ccoc3C)n2)cc1	i	1	4	100	-3
CSc1ccc(Cl)c(C(=O)N2CCN(c3ncccn3)CC2)c1	i	-7	/	99	-9
N#Cc1ccc(Nc2nc(-c3ccccc3)c(C(=O)c3ccccc3)s2)cc1	i	/	/	104	-5
O=C1N/C(=C\c2ccccc2)c2ccccc21	+	4	-11	86	-8
Oc1ccc(CNc2ccccc2)c2cccnc12	i	-5	-11	90	6
COc1ccc2cc1Oc1ccc(cc1)CC1c3c(cc(OC)c4c3Oc3cc5c(cc3O4)CCNC5C2)CCN1C (centres undefined)	+	8	/	102	4
O=C(COC(=O)c1cc(S(=O)(=O)N2CCOCC2)ccc1Cl)c1ccc[nH]1	+	3	/	i	-11
COc1cccc(-c2noc(-c3ccc(Br)o3)n2)c1	i	-10	-12	92	-7
CCCCCCCN1C(Nc2ccccc2)=NC[C@@H]1CC(C)C	+	-4	/	97	-21
CC(NC(=O)c1ccc([N+](=O)[O-])o1)C12CC3CC(CC(C3)C1)C2 (centres undefined)	+	2	/	96	1
COC(=O)C1(C(=O)OC)c2ccccc2CN(S(=O)(=O)c2ccc(C)cc2)C1CC(C)=O (centres undefined)	i	/	/	/	-10
CC(=O)Cc1cc(O)c2ccccc2c1OC(=O)c1ccc(Br)cc1	+	-5	/	99	-5
CCNC(=S)NNC(=O)CCc1nc2cc(Cl)ccc2n(Cc2ccccc2)c1=O	+	4	/	99	-2
CN(C)S(=O)(=O)N1CCC(Oc2ccc(C(=O)N3CCCCCC3)cc2)CC1	+	3	/	100	-1
O=C(Nc1ccc(-c2cn3c(n2)SCC3)cc1)c1ccc2c(c1)OCO2	+	-6	4	102	-7
C#CCOCCOCCOCCNc1nc(N2CCN(C(=O)C([C@@H](C)O)n3cc([C@@H](N)CCCCN)nn3)CC2)nc(N2CCN(C(=O)[C@H](CCC(=O)O)n3cc([C@@H](N)[C@H](C)CC)nn3)CC2)n1 (some centres undefined)	+	-4	/	96	4
Cc1cccc(C)c1-n1c(C)nn(CCOc2ccccc2)c1=O	+	2	3	103	3
CCC[n+]1cn(/C(C(=S)Nc2cccc(Cl)c2C)=C(/[O-])c2ccc(OC)c(OC)c2)c2ccccc21	i	-5	10	109	-10
COc1ccccc1C(=O)N/C(=C\c1cn(S(=O)(=O)N(C)C)c2ccccc12)C(=O)N1CCN(C)CC1	?	2	/	98	14
O=C(CCn1ccc2cc(S(=O)(=O)N3CCCC3)ccc21)NCCc1ccccc1	+	7	/	167	-12
C=CCN(c1ccccc1Cl)S(=O)(=O)c1cccc(C(=O)OCC(=O)N(C)C2CCS(=O)(=O)C2)c1 (centres undefined)	i	0	1	69*	-8
O=S1(=O)CCC(NC(=S)Nc2ccc(Cl)cc2)C1 (centres undefined)	i	-2	-5	73*	-4
CCCCNc1nc(NCc2ccccc2)nc2ccccc12	+	/	/	95	0
SMILES	Myeloid diff MLP	TLR9-MyD88 block	TLR4 MyD88 comp	ABCB6 inh MLPCN	NOD2-RIPK2 inh
CC(C)CC(NC(N)=O)C(=O)NCc1ccccc1Cl (centres undefined)	+	-5	-6	120	-5
O=C(CN(Cc1ccc(F)cc1)C(=O)CCC(=O)Nc1nccs1)NCC1CCCO1 (centres undefined)	+	-4	/	92	-1
CCOc1nc(N2CCOCC2)nc(N2CCOCC2)n1	+	-6	1	235	-2
CCOC(=O)N1c2ccccc2Sc2ccccc21	i	8	-10	97	-6
COc1ccc(C(C[N+](=O)[O-])c2c(-c3ccccc3)cc3ccccn23)cc1OC (centres undefined)	i	-58	-5	96	1
C/C=C(\C)C(=O)OC1[C@H](OC(C)=O)C2(CO)C(CC1(C)C)C1=CCC3C4(C)CCC(O[C@@H]5O[C@H](C(=O)O)[C@@H](O[C@@H]6O[C@H](CO)[C@@H](O)[C@H](O)[C@H]6O)[C@H](O)[C@H]5O[C@H]5O[C@H](CO)[C@@H](O)[C@H](O)[C@H]5O)[C@](C)(CO)C4CCC3(C)[C@]1(C)C[C@H]2O (some centres undefined)	i	58*	/	98	30*
COc1ccccc1CNC(=O)COC(=O)[C@H](Cc1c[nH]c2ccccc12)NC(=O)c1cccs1	i	-2	-5	97	-3
CCc1nnc(NC(=O)CSc2nccn2-c2cccc(C)c2)s1	+	5	4	97	-23
CN(Cc1cnc2nc(N)nc(N)c2n1)c1ccc(C(=O)N[C@@H](CCC(=O)O)C(=O)O)cc1	+!	3	/	103	-3
Cc1cc(NNC(=O)c2cccc(C(F)(F)F)c2)nc2c1c(C)nn2C	i	10	/	97	3
COc1cc(/C=C2/C(=O)CNC2=O)ccc1O	i	1	3	105	-3
C=CC[C@@H](CC(=O)N(CCO)Cc1ccccc1)C(=O)N[C@@H](COC(=O)[C@@H](CC=C)Cc1ccc(F)cc1)Cc1c[nH]c2ccccc12	i	-4	/	100	0
CCOC(=O)/C(=C\C=C1/Sc2cc(OCC)c(OCC)cc2N1CC)C(C)=O	+	-10	2	116	4
CCNc1ccc(Br)cc(C(=O)/C=C/c2c(Cl)cccc2Cl)c1=O	+	9	-5	165	8
Cc1cccc(C(=O)Nc2nnc(SCC(=O)NCc3ccco3)s2)c1	i	8	/	106	7
Cc1[nH]nc(Sc2ccccn2)c1[N+](=O)[O-]	i	-3	1	97	0
c1ccc(Nc2ccc3c4c(cccc24)CC3)cc1	+	5	-18	929	6
O=c1oc2ccccc2cc1-c1ccc(O)cc1O	i	-6	-7	95	-17
Cc1ccc(C)c(NC(=O)CCC(=O)NN=C2CCCC2)c1	i	-2	/	92	-5
N#C/C=C1/NC(=O)c2ccccc2S1	+	-2	-14	107	-12
Cc1ccc2c(c1)c(C)c(C)n2CC(O)Cn1nnc2ccccc21 (centres undefined)	+	-2	-9	267	-4
O=C(COC(=O)c1ccc(Br)cc1)NCc1ccccc1	i	-1	-13	180	-3
COc1cccc(Cn2nnc(C(=O)Nc3ccc(C)cc3)c2N)c1	i	2	8	97	7
